AmpC no deterg – AmpC beta-lactamase inhibition without detergent; Potency, µM (highest dose often 57.1 µM), most hits filed as inhibitors; AmpC nitrocefin hydrolysis, absorbance 480 nm, 0.0001% Triton; P00811; 330,000 tested, 0.52% active; also: nearly all actives have a fitted effect of over 20% in size
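AmpC (5.3 nM in the dispensed reagent) in 20 mM phosphate pH 7.0 with 0.01% (detergent screen) or 0.0001% Triton X-100 was preincubated with compounds for 15 min at room temperature. Nitrocefin was then added from an 800 uM solution, and hydrolysis was followed at 480 nm.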
SARS PLpro yeast – inhibitors of SARS-CoV papain-like protease in yeast. S. cerevisiae expressing SARS-CoV PLpro, growth rescue. Potency, µM (series often up to 32.9 µM), most hits filed as activators. 330,000 tested, 0.19% active. AID 485353; calls by dose curve; also: nearly all actives have a fitted effect of over 55% in size
Pf growth 96h – P. falciparum growth inhibition at 96 hour, primary screen for plastid delayed-death inhibitors | P. falciparum luciferase reporter growth, 96 h | Potency, µM (titrated, usually from 28.7 µM), usual class: inhibitors | 320,000 tested, 6.9% active
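Luminescence readout: decreased luciferase signal marks inhibited growth of reporter-expressing P. falciparum in infected red cells (2% hematocrit, 0.05% parasitemia final), exposed to compound two generations (96 h, 37 C, 5% CO2).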
Pf growth 48h – P. falciparum growth inhibition at 48 hours (one generation) | P. falciparum luciferase growth in erythrocytes, 48 h | 310,000 tested, 5.9% active | Potency, µM (titrated, usually from 28.7 µM), actives largely listed as inhibitors
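Luminescence readout; reporter = integrated firefly luciferase in P. falciparum. RBC culture at 2% hematocrit, 0.1% parasitemia final, 37 C/5% CO2; decreased signal taken as growth inhibition.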
Sm TGR inh – blocks Schistosoma mansoni thioredoxin glutathione reductase; 360,000 tested, 3% active; Potency, µM (top dose mostly 114 µM), most hits filed as inhibitors; purified TGR, DTNB reduction, TNB absorbance 405 nm; Q962Y6; also: nearly all actives have a fitted effect of over 60% in size
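Kinetic colorimetric format: TGR-catalysed, NADPH-driven DTNB reduction monitored via TNB absorbance. Enzyme dispensed at 20 nM; compound exposure 15 min at room temperature before reaction start.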
AmpC inh detg – AmpC beta-lactamase inhibition with detergent present; P00811; Potency, µM (top dose mostly 114 µM), usual class: inhibitors; 370,000 tested, 0.041% active; AID 485294; AmpC hydrolysis of nitrocefin, absorbance 480 nm, 0.01% Triton; also: nearly all actives have a fitted effect of over 25% in size
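20 mM phosphate pH 7.0 + 0.01% (detergent screen) or 0.0001% Triton X-100; 5.3 nM AmpC reagent; cpd preinc 15 min RT; nitrocefin (800 uM stock) to start; A480 q20 s × 4 min; Activity was normalised to no-enzyme and no-compound control wells.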
Numbers stand for hits; i = inactive; ? = inconclusive; nt = no result shown. In the library only some 12% were active in any assay of this set; here they are far more common. Unless noted, calls follow the shape of the dose curve; as a rule, active = well fitted curve in the direction sought with a large enough effect; inconclusive = small, poorly fitted or top-dose-only effect, or another doubt; inactive = no such curve, though single readings can be large; an effect the other way counts as inactive or inconclusive.

SMILES	AmpC no deterg	SARS PLpro yeast	Pf growth 96h	Pf growth 48h	Sm TGR inh	AmpC inh detg
Cc1ccc(C(=O)NCCC2=CCCCC2)cc1S(=O)(=O)N1CCCCC1	i	i	4.65µM	11.7µM	i	i
Cc1nnc(N2CCN(C(=O)Nc3cc(F)ccc3F)CC2)c2nn(-c3ccc(Cl)cc3)c(C)c12	nt	nt	nt	nt	i	i
CCCCn1c(=NC(=O)c2ccco2)c(C(=O)OCC)cc2c(=O)n3ccccc3nc21	i	i	nt	?	i	i
CC(C)COc1cccc(C(=O)Nc2ccc(-c3nc4ncccc4o3)cc2)c1	nt	nt	nt	nt	?	i
CC(C)(C)[C@H]1C=C(C(=O)NC2CC2)O[C@@H](OCCCCO)C1	i	i	?	i	i	i
O=C(NC1(C(F)(F)F)NC(=O)N(CC2CCCCC2)C1=O)c1ccco1 (centres undefined)	i	i	?	i	79.4µM	?
COc1ccc(S(=O)(=O)N2CCN(C(=O)c3cc(-c4ccccc4OC)n[nH]3)CC2)cc1	i	i	i	1.3µM	i	?
O=S1(=O)NC2c3ccccc3CC2O1 (centres undefined)	i	i	i	i	25µM	?
COc1ccccc1NC(=O)C(Cc1ccccc1)NS(=O)(=O)c1ccc2c(c1)c(=O)n(C)c(=O)n2C (centres undefined)	nt	nt	nt	nt	i	i
O=C(CN(CCc1ccccc1)C(=O)Cn1nnc(-c2cccs2)n1)NCc1ccco1	i	i	?	i	50µM	?
COc1ccc(-c2nc3c(c(=O)[nH]c(=O)n3Cc3ccccc3)n2CCO)cc1	i	i	i	i	i	i
CC(C)(C)C(=O)N(Cc1nc2ccccc2c(=O)[nH]1)Cc1cccs1	i	i	12µM	i	i	i
